Assay [1] concerns XIP peptide (Xip251-270) binding. The assay can be described thus: small-molecule binders of XIP peptide, primary screen, biochemical, small-molecule microarray, fluorescence 635/667 nm, 0.1 µg/mL protein (AID 1182). The following applies: fluorescent protein binding, 635 nm, higher = more signal, called active from +8 up or from −8 down.
The subject of another assay is XIP peptide (Xip251-270). As to the kind of experiment: small-molecule binders of XIP peptide, primary screen, biochemical, small-molecule microarray, fluorescence 635/667 nm, 0.5 µg/mL protein (AID 1183). The following applies: small-molecule microarray binding, fluorescence 635 nm; higher = more signal.
The nature of assay [2]: Plasmodium falciparum growth inhibition, primary screen, strain 3D7, DAPI fluorescence, 100 nL (AID 1184).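 Note: parasites grown inside human red blood cells in medium with human serum.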 The following applies: P. falciparum 3D7 growth, 3 d, higher = more signal.
In assay [3] the target is Homeobox protein Hox-A13 (Mus musculus) (UniProt Q62424). As to the kind of experiment: inhibitors of HoxA13-DNA binding, primary screen, biochemical, fluorescence polarization, labeled oligonucleotide (AID 1185). The following applies: 15 min, higher = more signal, called active from +8 up or from −8 down. (In fluorescence polarisation assays a small probe gives low polarisation when free and higher when bound to something large.)

A short description of assay [4]: inhibitors of hydroxyurea-induced Chk1 phosphorylation, primary screen, imaging, HeLa, phospho-Chk1 antibody, percent positive cells (AID 1186). The following applies: hydroxyurea-induced phospho-Chk1 immunofluorescence imaging, higher = more signal.
Assay [5] is described as follows: inhibitors of hydroxyurea-induced Chk1 phosphorylation, primary screen, imaging, HeLa, phospho-Chk1 nuclear intensity (AID 1187). The following applies: hydroxyurea-induced phospho-Chk1 immunofluorescence imaging, higher = more signal.

Structures are written as SMILES. Calls of active or inactive are those of the source. Unless noted, the rule behind the calls is not given here.

Homeobox protein Hox-A13 (Mus musculus), sequence (Q62424 whole entry, looked up): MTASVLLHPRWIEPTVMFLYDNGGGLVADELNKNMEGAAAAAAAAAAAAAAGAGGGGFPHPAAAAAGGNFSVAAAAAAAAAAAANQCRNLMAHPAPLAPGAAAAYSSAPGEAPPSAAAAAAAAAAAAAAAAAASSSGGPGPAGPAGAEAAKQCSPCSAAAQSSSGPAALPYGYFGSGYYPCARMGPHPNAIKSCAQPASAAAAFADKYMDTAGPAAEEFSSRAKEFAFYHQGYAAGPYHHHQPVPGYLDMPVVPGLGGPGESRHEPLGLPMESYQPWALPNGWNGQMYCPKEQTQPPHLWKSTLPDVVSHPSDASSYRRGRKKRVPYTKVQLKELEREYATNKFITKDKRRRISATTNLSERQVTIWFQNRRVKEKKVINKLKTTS

As for `CCOC(=O)C[C@H]1[C@H](OC(=O)c2ccccc2-c2ccccc2)[C@@H](NC(=O)c2ccc3ccccc3c2)c2cc(OCCCO)ccc2N1C(=O)c1ccccc1`, the composite z-score in assay [1] is -0.323 (inactive); in the assay with XIP peptide (Xip251-270), 0.306. The z-score in assay [2] is -1.72; in assay [3] it was -2.39 (inactive); in assay [4], 0.185 (inactive); in assay [5] it was 0.361 (inactive).

In the case of `Cc1ccc(S[C@]2(C(=O)NC(C)C)CC(=O)N(Cc3cc(C(F)(F)F)cc(C(F)(F)F)c3)[C@@H]2c2ccc(CO)cc2)cc1`, the composite z-score in assay [1] is 0.706 (inactive); in the assay with XIP peptide (Xip251-270) it was 0.49. Also, the z-score in assay [2] was -0.938; in assay [3], -2.62 (inactive); in assay [4], 0.0619 (inactive); in assay [5] it was 0.116 (inactive).

Turning to `COCCOC(=O)N1C(=O)[C@@]2(c3ccccc31)[C@H](c1ccc(O)cc1)N1[C@H](c3ccccc3)[C@H](c3ccccc3)OC(=O)[C@H]1[C@@H]2C(=O)N1CCN(c2ncccn2)CC1`, the composite z-score was 1.84 (inactive) in assay [1] and 0.787 with XIP peptide (Xip251-270). Further, the z-score in assay [2] was -1.16; in assay [3], -2.14 (inactive); in assay [4], 0.0666 (inactive); in assay [5], 0.651 (inactive).

As for `O=C1C2C=CC(C(O)c3cccc(O)c3)N(Nc3ccc([N+](=O)[O-])cc3)C2C(=O)N1c1ccccc1` (stereo not drawn), the composite z-score in assay [1] was -0.232 (inactive); with XIP peptide (Xip251-270), 0.342. Besides, the z-score in assay [2] was 1.25; in assay [3] it was -3.9 (inactive); in assay [4], 0.181 (inactive); in assay [5], -0.322 (inactive).

For `CC1CC/C=C\[C@H]2OC34C=CCN(c5ccc(Cl)cc5)C(=O)[C@H]3N(C(C)CO)C(=O)[C@]4(C)C2C(=O)O1` (stereo partly drawn), the composite z-score in assay [1] is -0.103 (inactive); in the assay with XIP peptide (Xip251-270) it was -0.279. Also, the z-score in assay [2] was -0.111; in assay [3], -4.76 (inactive); in assay [4], 0.558 (inactive); in assay [5], -0.11 (inactive).

For the compound `NCCCCCNC(=O)[C@H]1C[C@H]2C(=O)N3CCC[C@H]3C(=O)N2[C@H]1c1cccc(OCCO)c1`, the composite z-score in assay [1] is 1.19 (inactive); in the assay with XIP peptide (Xip251-270), 0.707. Also, the z-score in assay [2] is -1.24; in assay [3], -2.47 (inactive); in assay [4], -0.0667 (inactive); in assay [5], 0.53 (inactive).

With `NC(=O)NCC#Cc1ccc2c(c1)[C@]1(C(=O)N2)[C@H](c2ccccc2OCCO)N2[C@H](c3ccccc3)[C@H](c3ccccc3)OC(=O)[C@H]2[C@@H]1C(=O)O`, the composite z-score is 0.654 (inactive) in assay [1] and 0.418 in the assay with XIP peptide (Xip251-270). Moreover, the z-score in assay [2] is -0.373; in assay [3] it was -7.04 (inactive); in assay [4] it was 0.109 (inactive); in assay [5], 0.239 (inactive).

As to `CCCCN1CC=CC23O[C@@H]4/C=C\CCC(C)OC(=O)C4[C@H]2C(=O)N(CCCO)[C@@H]3C1=O` (stereo partly drawn), the composite z-score is -0.571 (inactive) in assay [1] and 0.214 in the assay on XIP peptide (Xip251-270). Besides, the z-score in assay [2] was 0.544; in assay [3], -3.97 (inactive); in assay [4], 0.331 (inactive); in assay [5] it was -0.112 (inactive).

On to `NCCCCCNC(=O)[C@@H]1C[C@@H]2C(=O)N[C@@H](CCCCN)C(=O)N2[C@@H]1c1ccc(O)cc1`, for which the composite z-score in assay [1] is 0.439 (inactive); in the assay on XIP peptide (Xip251-270), 0.827. Also, the z-score in assay [2] is -1.56; in assay [3], 1.23 (inactive); in assay [4], -0.484 (inactive); in assay [5] it was -0.497 (inactive).

`COCCOC(=O)N1C(=O)[C@@]2(c3cc(C#CCNC(N)=O)ccc31)[C@H](C(N)=O)[C@H]1C(=O)O[C@H](c3ccccc3)[C@H](c3ccccc3)N1[C@@H]2c1ccccc1OCCO`: the composite z-score in assay [1] is 0.253 (inactive); in the assay with XIP peptide (Xip251-270) it was 0.485. Besides, the z-score was 0.0701 in assay [2], -2.45 (inactive) in assay [3], 0.0661 (inactive) in assay [4] and 0.588 (inactive) in assay [5].

Consider `O=C1OCCC=C[C@H]2OC34C=CCN(c5ccc6ccccc6c5)C(=O)[C@H]3N(CCCO)C(=O)[C@@H]4C12` (stereo partly drawn), for which the composite z-score in assay [1] is -0.725 (inactive); with XIP peptide (Xip251-270), -0.617. The z-score was -1.83 in assay [2], -2.31 (inactive) in assay [3], -0.292 (inactive) in assay [4] and -0.64 (inactive) in assay [5].

As to `C=CCC(OC(C)=O)[C@@H]1[C@@H](N(Cc2ccc(-c3cccc(C(F)(F)F)c3)o2)C(=O)Cc2ccc(OC)cc2)c2cc(OCCCO)ccc2N1C(=O)c1ccc(-c2ccccc2)cc1` (stereo partly drawn), the composite z-score was 0.169 (inactive) in assay [1] and -0.0425 in the assay on XIP peptide (Xip251-270). For the same compound, the z-score in assay [2] was -2.78; in assay [3], -1.67 (inactive); in assay [4], 0.152 (inactive); in assay [5] it was 0.463 (inactive).

In the case of `CC(C)c1ccc(NN2C(C(O)c3ccc(F)cc3)C=CC3C(=O)N(c4ccccc4)C(=O)C32)cc1` (stereo not drawn), the composite z-score in assay [1] was 0.344 (inactive); in the assay with XIP peptide (Xip251-270), 0.774. In addition, the z-score in assay [2] is -0.344; in assay [3], -1.93 (inactive); in assay [4] it was 0.51 (inactive); in assay [5], 0.374 (inactive).

As for `CC(C)[Si](C#CCCCC#N)(O[C@H](c1ccccc1)c1cn(Cc2ccccc2)nn1)C(C)C`, the figures for the composite z-score (in assay [1]; in the assay with XIP peptide (Xip251-270)) were 0.206 (inactive) and 0.391, respectively. Further, the z-score is 0.559 in assay [2], -1.61 (inactive) in assay [3], -0.727 (inactive) in assay [4] and -0.29 (inactive) in assay [5].

Regarding `[N-]=[N+]=Nc1ccccc1C[C@]1(C(=O)NCC(O)CO)COC(c2ccc(OCCCO)cc2)=N1` (stereo partly drawn), the composite z-score was -0.0462 (inactive) in assay [1] and 0.106 with XIP peptide (Xip251-270). Also, the z-score in assay [2] was -1.57; in assay [3] it was -6.04 (inactive); in assay [4] it was 0.0856 (inactive); in assay [5], 0.636 (inactive).

As for `COc1cc(NN2C(C(O)c3ccc(N(C)C)cc3)C=CC3C(=O)N(c4ccccc4)C(=O)C32)cc(OC)c1OC` (stereo not drawn), the values for the composite z-score (in assay [1]; in the assay on XIP peptide (Xip251-270)) were 0.596 (inactive) and 0.0721, respectively. The z-score in assay [2] was -0.289; in assay [3], -4.2 (inactive); in assay [4], 0.111 (inactive); in assay [5], -0.0651 (inactive).

Turning to `CC(C)N1C(=O)C[C@@](C(=O)NC2CC2)(c2ccc([N+](=O)[O-])cc2)[C@H]1c1ccc(CO)cc1`, the values for the composite z-score (in assay [1]; in the assay on XIP peptide (Xip251-270)) were 0.65 (inactive) and 0.396, respectively. Besides, the z-score in assay [2] is -1.15; in assay [3] it was -1.81 (inactive); in assay [4], 0.254 (inactive); in assay [5], 0.529 (inactive).

`CC(C)[Si](C#C[Si](C(C)C)(C(C)C)C(C)C)(O[C@H](c1ccccc1)c1cn(Cc2ccccc2)nn1)C(C)C`: the composite z-score was -0.464 (inactive) in assay [1] and -0.0753 in the assay with XIP peptide (Xip251-270). Moreover, the z-score in assay [2] was -0.122; in assay [3], 0.371 (inactive); in assay [4], -0.269 (inactive); in assay [5], -0.216 (inactive).
